Of roughly 7,900 targets only a part is listed; those with a hit were picked by preference. About 0.6% of all pairs of compound and target were hits.
Compound: CCn1c(C(=O)N(C2CC2)C2CC2)cc2c3c(ncn3C)c(Nc3cc(C)n(C)n3)nc21
Assay: log2 fold change, soluble protein after heating vs DMSO (PISA); higher = thermal stabilisation; K562 cells, 10 uM, 30 min; active = over 0.2 and 3.5 SD of the protein, either way, in both replicates (recomputed)
Method in brief: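 For each measurement, 10 μM compound was applied for 30 min to K562 cells at 2×10^6 cells/mL. Aliquots were heated for 3 min across 48°C-58°C, pooled, and extracted in PBS with 0.5% NP-40 at 4°C; the supernatant after 21,000xg for 90 min was soluble protein. This was quantified by TMTpro 16plex LC-MS/MS with channel sums equalised, and thermal stability was reported relative to control samples from duplicates, on a log2 fold-change scale.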

UniProt Q8WYH8, sequence (Q8WYH8 whole entry, looked up): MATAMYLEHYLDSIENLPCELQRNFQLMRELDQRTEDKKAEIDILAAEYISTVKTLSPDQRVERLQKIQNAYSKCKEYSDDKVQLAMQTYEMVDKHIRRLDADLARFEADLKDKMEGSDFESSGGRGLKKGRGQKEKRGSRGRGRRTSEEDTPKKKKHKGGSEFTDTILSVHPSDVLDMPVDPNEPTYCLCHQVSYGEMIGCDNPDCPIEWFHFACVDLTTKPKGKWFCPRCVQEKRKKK
UniProt P13473, sequence (P13473 whole entry, looked up): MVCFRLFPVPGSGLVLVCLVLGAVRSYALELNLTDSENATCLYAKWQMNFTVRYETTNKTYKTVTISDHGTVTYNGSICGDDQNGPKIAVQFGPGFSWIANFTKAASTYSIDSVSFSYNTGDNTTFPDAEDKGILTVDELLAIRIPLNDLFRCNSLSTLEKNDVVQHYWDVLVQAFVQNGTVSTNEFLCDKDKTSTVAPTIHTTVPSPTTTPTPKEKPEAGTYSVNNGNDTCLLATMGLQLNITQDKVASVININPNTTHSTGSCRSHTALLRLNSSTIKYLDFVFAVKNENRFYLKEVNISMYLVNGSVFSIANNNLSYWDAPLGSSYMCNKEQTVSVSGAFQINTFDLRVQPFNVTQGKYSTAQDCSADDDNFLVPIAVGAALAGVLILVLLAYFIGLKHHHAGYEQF
UniProt P43361, sequence (P43361 whole entry, looked up): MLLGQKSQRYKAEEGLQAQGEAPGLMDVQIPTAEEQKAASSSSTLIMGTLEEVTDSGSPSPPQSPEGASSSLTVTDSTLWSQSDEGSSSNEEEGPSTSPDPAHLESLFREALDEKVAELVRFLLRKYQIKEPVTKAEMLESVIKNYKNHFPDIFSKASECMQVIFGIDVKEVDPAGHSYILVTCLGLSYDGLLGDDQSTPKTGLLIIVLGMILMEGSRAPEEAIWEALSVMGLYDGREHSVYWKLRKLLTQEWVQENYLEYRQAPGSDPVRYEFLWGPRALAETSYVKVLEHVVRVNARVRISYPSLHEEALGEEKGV
UniProt A4D2B0, sequence (A4D2B0 whole entry, looked up): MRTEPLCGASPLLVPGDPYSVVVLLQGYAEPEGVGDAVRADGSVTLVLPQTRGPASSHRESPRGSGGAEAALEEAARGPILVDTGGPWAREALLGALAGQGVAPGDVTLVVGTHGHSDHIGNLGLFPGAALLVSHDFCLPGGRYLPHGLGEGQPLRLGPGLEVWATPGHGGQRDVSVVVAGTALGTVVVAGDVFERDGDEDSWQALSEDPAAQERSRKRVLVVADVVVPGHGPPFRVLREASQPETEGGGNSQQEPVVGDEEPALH
UniProt O00214, sequence (O00214 whole entry, looked up): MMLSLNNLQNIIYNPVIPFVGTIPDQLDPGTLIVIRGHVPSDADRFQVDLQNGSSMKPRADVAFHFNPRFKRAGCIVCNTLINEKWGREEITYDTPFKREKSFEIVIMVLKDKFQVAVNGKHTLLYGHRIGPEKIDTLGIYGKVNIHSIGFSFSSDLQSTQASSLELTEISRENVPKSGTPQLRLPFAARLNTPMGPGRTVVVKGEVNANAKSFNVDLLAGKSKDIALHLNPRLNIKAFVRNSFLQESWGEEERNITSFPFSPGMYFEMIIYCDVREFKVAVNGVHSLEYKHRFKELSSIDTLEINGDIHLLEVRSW
UniProt Q9BQD3, sequence (Q9BQD3 whole entry, looked up): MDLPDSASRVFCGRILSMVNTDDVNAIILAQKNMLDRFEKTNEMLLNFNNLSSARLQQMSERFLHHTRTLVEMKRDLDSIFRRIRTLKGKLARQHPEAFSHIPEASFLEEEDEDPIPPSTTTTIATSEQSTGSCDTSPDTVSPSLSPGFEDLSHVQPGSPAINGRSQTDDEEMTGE
UniProt Q86VI4, sequence (Q86VI4 whole entry, looked up): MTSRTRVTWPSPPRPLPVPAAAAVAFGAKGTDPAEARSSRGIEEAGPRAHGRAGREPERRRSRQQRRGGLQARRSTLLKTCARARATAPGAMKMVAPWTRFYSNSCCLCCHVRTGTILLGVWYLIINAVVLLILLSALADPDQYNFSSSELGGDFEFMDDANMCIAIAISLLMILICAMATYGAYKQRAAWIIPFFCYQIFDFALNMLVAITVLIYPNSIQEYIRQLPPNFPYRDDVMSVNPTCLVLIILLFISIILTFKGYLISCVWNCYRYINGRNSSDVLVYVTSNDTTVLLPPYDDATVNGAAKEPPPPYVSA
UniProt Q32MZ4, sequence (Q32MZ4 whole entry, looked up): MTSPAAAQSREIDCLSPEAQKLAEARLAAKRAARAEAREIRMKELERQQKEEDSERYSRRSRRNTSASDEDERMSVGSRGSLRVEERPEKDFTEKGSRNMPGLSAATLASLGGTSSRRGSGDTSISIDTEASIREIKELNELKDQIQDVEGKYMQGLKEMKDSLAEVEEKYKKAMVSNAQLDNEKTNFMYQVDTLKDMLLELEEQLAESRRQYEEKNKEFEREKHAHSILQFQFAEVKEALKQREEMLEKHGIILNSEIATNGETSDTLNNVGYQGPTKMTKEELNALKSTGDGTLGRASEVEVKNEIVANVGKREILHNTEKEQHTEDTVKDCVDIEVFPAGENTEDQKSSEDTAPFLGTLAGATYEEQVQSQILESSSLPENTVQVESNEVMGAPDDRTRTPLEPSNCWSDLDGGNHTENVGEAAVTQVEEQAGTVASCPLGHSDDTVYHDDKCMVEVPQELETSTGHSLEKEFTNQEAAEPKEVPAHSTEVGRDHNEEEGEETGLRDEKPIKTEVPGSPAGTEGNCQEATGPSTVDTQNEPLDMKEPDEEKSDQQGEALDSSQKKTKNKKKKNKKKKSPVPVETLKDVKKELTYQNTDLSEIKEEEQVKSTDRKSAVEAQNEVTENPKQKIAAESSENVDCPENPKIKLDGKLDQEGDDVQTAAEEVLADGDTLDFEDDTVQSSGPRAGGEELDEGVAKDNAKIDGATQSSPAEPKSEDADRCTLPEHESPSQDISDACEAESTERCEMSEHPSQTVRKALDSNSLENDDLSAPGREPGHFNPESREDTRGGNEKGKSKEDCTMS
UniProt O15243, sequence (O15243 whole entry, looked up): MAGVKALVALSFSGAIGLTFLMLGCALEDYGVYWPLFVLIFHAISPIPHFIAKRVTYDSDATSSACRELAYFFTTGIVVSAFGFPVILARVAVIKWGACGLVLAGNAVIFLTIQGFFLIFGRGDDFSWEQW
UniProt Q8TDD5, sequence (Q8TDD5 whole entry, looked up): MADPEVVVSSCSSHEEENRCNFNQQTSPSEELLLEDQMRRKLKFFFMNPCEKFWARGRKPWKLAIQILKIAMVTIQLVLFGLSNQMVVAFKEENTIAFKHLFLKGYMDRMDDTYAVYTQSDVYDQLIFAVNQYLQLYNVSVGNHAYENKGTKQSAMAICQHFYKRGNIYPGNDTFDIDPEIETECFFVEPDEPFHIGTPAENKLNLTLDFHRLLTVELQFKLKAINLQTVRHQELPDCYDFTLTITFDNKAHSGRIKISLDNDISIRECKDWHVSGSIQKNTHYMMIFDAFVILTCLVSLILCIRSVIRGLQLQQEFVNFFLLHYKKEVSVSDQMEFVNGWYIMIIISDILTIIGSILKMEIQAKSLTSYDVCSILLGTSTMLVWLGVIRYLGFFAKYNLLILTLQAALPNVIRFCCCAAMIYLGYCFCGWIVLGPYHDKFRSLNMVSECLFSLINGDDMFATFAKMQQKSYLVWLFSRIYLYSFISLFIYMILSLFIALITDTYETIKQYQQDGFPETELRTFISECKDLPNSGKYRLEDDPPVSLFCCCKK
UniProt P28290, sequence (P28290 whole entry, looked up): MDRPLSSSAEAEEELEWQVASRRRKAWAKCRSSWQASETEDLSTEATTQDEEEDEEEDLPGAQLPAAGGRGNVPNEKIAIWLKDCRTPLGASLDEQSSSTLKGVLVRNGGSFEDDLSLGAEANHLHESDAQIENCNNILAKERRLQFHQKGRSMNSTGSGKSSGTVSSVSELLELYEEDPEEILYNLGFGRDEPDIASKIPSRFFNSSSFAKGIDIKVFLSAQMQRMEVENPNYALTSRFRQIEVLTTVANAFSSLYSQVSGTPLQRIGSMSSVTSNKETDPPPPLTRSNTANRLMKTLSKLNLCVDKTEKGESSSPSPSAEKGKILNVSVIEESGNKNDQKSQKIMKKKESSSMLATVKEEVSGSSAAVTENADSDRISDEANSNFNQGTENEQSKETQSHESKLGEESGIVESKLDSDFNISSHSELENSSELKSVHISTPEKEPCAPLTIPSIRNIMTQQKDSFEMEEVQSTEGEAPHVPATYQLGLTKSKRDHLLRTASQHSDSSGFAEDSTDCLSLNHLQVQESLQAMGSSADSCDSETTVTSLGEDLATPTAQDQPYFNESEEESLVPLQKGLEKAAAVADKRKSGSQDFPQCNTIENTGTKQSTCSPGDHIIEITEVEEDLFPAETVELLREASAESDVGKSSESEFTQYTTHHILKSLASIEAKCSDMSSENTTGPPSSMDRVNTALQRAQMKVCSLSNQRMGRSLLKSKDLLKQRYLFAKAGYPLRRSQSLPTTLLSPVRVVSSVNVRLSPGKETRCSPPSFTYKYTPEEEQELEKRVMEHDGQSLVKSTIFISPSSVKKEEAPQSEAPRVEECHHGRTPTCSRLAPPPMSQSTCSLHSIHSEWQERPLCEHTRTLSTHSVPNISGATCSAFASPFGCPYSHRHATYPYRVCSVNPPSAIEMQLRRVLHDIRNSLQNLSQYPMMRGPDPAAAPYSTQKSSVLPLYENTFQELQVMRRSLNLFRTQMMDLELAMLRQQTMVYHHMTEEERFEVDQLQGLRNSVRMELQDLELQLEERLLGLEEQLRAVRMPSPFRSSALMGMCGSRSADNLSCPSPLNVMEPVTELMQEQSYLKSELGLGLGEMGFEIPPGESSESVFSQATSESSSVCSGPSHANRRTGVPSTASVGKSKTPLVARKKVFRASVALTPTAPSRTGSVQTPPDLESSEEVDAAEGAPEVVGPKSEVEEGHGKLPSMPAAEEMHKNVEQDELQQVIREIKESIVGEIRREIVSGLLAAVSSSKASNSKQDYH

log2 fold change, inactive:
KXD1 (UniProt Q9BQD3) -0.033
ITPRID2 (UniProt P28290) 0.078
MAPK11 (UniProt Q15759) -0.332
LDLRAP1 (UniProt Q5SW96) -0.045
LRRFIP1 isoform 4 (UniProt Q32MZ4) -0.1
MAGED1 isoform 2 (UniProt Q9Y5V3) 0.01
LOX (UniProt P28300) -0.028
LGALS8 isoform 2 (UniProt O00214) -0.029
KIF21A (UniProt H0YI78) -0.05
MBLAC1 (UniProt A4D2B0) 0.063
LAPTM4B (UniProt Q86VI4) -0.12
LEPROT (UniProt O15243) -0.11
LAMP2 isoform 2 (UniProt P13473) 0.028
MFSD12 isoform 3 (UniProt Q6NUT3) 0.077
MAGEA8 (UniProt P43361) -0.063
ING5 (UniProt Q8WYH8) -0.046
MED29 (UniProt Q9NX70) -0.044
MFSD8 (UniProt Q8NHS3) 0.001
MELK (UniProt Q14680) -0.009
MCOLN3 (UniProt Q8TDD5) -0.132
MGRN1 isoform 2 (UniProt O60291) 0.071

Reference: the supplement of paper PMC10849652
